According to PubChem BioAssay (Tox21):
The source made the active and inactive calls. Unless noted, calls come from the whole dose curve; as a rule, active = well fitted curve in the direction sought with a large enough effect in the repeat runs; inconclusive = weak or mixed curves; inactive = flat fitted curve, though single readings scatter.

What was measured:
[1] = qHTS assay to test for compound auto fluorescence at 535 nm (green) in HEK293 cells (AID 720680)
[2] = qHTS assay to test for compound auto fluorescence at 460 nm (blue) in HEK293 cell free culture (AID 720681); note: potency is the fitted concentration of half-maximal effect
Method in brief: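 Test compounds were pinned into cell-free culture medium (DMEM with 10% FBS) and fluorescence was read directly at Ex/Em 405/460 nm. Signals were expressed as fluorescence equivalents of triamterene, with DMSO vehicle as control.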

[3] = qHTS assay to test for compound auto fluorescence at 535 nm (green) in HEK293 cell free culture (AID 720682)
Method in brief: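 Intrinsic compound fluorescence is measured in culture medium containing 10% FBS, with excitation at 485 nm and detection at 535 nm, referenced to fluorescein.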

[4] = qHTS assay to test for compound auto fluorescence at 590 nm (red) in HEK293 cell free culture (AID 720683)
Method in brief: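 Tox21 10K library compounds were pinned into cell-free DMEM with 10% FBS and fluorescence was read at excitation 540 nm. Activity is expressed as Rose Bengal sodium equivalency.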

[5] = qHTS assay to test for compound auto fluorescence at 590 nm (red) in HepG2 cell free culture (AID 720684)
Method in brief: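 Measured in medium alone (MEM containing 10% FBS) following pintool addition of compound; emission at 590 nm with 540 nm excitation, referenced to Rose Bengal sodium.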

[6] = qHTS assay to test for compound auto fluorescence at 460 nm (blue) in HepG2 cell free culture (AID 720685); note: potency is the fitted concentration of half-maximal effect
Method in brief: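 Compound (23 nL) or DMSO pinned into cell-free MEM with 10% FBS; blue fluorescence read at 405/460 nm excitation/emission, expressed as auto-fluorescence equivalency to triamterene.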

[7] = qHTS assay to test for compound auto fluorescence at 535 nm (green) in HepG2 cell free culture (AID 720686)
[8] = qHTS assay to test for compound auto fluorescence at 460 nm (blue) in HepG2 cells (AID 720687); note: potency is the fitted concentration of half-maximal effect
Method in brief: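 Cells (2,000/well in MEM with 10% FBS) attached overnight at 37 C, then were exposed to compound or DMSO for 1 hr at 37 C, 5% CO2. Fluorescence read at Ex/Em 405/460 nm, expressed as triamterene-equivalent signal.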

[9] = target: Glucocorticoid receptor (Homo sapiens) (UniProt P04150); assay: qHTS assay to identify small molecule agonists of the glucocorticoid receptor (GR) signaling pathway (AID 720691; active = well fitted activation curve with a large enough effect in the signal ratio in the repeat runs, not every such curve was filed as active; inconclusive = weak or mixed curves, or effect the other way; inactive = no such curve, though single readings can be large or run the other way; the % refers to the signal ratio; note: potency is the fitted concentration of half-maximal effect)
Chain of Glucocorticoid receptor (Homo sapiens) (P04150 whole entry, looked up): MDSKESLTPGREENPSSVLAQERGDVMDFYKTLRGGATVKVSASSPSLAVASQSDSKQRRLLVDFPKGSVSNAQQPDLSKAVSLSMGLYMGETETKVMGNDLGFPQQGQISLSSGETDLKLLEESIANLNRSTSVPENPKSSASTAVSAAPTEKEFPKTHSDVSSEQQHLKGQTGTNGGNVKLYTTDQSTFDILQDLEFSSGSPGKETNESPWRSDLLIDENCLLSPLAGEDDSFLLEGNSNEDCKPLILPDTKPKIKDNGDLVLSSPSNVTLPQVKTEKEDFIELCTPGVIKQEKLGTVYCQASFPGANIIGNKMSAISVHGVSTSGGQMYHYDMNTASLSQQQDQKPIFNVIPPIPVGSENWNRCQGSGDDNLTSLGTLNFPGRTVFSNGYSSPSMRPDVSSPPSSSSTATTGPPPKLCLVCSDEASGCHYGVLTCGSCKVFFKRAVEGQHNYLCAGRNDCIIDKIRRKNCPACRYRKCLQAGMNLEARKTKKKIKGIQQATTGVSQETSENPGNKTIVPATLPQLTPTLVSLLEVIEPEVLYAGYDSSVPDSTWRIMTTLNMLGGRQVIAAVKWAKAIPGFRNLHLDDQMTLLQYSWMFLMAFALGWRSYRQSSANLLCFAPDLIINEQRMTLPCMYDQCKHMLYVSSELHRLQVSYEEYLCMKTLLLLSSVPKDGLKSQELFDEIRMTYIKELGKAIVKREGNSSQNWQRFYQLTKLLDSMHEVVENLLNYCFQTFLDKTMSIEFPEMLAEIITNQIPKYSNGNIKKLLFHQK
Method in brief: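 Agonist mode in a HeLa line carrying a GRE-controlled beta-lactamase reporter. Compounds act for 18 h at 37 C before a 2 h room-temperature FRET substrate step and fluorescence reading.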

[10] = target: Glucocorticoid receptor (Homo sapiens) (UniProt P04150); assay: qHTS assay to identify small molecule antagonists of the glucocorticoid receptor (GR) signaling pathway (AID 720692; active = well fitted inhibition curve with a large enough effect in the signal ratio in the repeat runs, not every such curve was filed as active; inconclusive = weak or mixed curves, or effect the other way; inactive = no such curve, though single readings can be large or run the other way; the % refers to the signal ratio)
Method in brief: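 Cells plated, rested 4 h at 37 C/5% CO2; compounds in DMSO pin-transferred; dexamethasone added to 5 nM final; 18 h at 37 C; B/G FRET substrate added, 2 h room temperature; fluorescence measured.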

Measured: Potency
Tags give direction and shape of the fitted curve or compound fluorescence and quenching.

NC(=O)c1ncn([C@@H]2O[C@H](CO)[C@@H](O)[C@H]2O)c1N
not listed: [9] | [10]
inactive: all other assays above

c1ccc(CCCc2ccccn2)cc1
not listed: [9] | [10]
inactive: all other assays above

COC(=O)[C@H]1[C@H]2C[C@@H]3c4[nH]c5cc(OC)ccc5c4CCN3C[C@H]2C[C@@H](OC(=O)COc2ccc(OC)cc2)[C@@H]1OC
not listed: [10]
inactive: all other assays above

CCCCCOC(=O)Nc1nc(=O)n([C@@H]2O[C@H](C)[C@@H](O)[C@H]2O)cc1F
not listed: [9] | [10]
inactive: all other assays above

OCC(CO)(CO)COCC(CO)(CO)CO
not listed: [9] | [10]
inactive: all other assays above

C=CC(=O)OCCCCCC
not listed: [9] | [10]
inactive: all other assays above

COCc1ccc(COC)cc1
not listed: [9] | [10]
inactive: all other assays above

C/C=C1\C(=O)C[C@H]2[C@@H]3CCC4=CC(=O)CC[C@]4(C)[C@H]3CC[C@]12C
not listed: [9] | [10]
inactive: all other assays above

C=CCSCC1Nc2cc(Cl)c(S(N)(=O)=O)cc2S(=O)(=O)N1 (stereo not drawn)
inactive: all assays above

CCCc1ccccc1O
inactive: all assays above

CCCCCCCCCCCCCCCCCCOCC(O)CO (stereo not drawn)
active: [9] 0.952 µM [inconclusive]
not listed: [10]
inactive: all other assays above

CCCCCCCCC=O
inactive: all assays above

Cc1onc(-c2ccccc2)c1-c1ccc(S(N)(=O)=O)cc1
inactive: all assays above

OC[C@H]1O[C@@H]2O[C@H]3[C@H](O)[C@@H](O)[C@@H](O[C@H]4[C@H](O)[C@@H](O)[C@@H](O[C@H]5[C@H](O)[C@@H](O)[C@@H](O[C@H]6[C@H](O)[C@@H](O)[C@@H](O[C@H]7[C@H](O)[C@@H](O)[C@@H](O[C@H]8[C@H](O)[C@@H](O)[C@@H](O[C@H]9[C@H](O)[C@@H](O)[C@@H](O[C@H]1[C@H](O)[C@H]2O)O[C@@H]9CO)O[C@@H]8CO)O[C@@H]7CO)O[C@@H]6CO)O[C@@H]5CO)O[C@@H]4CO)O[C@@H]3CO
inactive: all assays above

CC12CCC(CC1=O)C2(C)C (stereo not drawn)
inactive: all assays above

CCCCN(CCO)CCO
inactive: all assays above

CCCCc1ccc(N)cc1
inactive: all assays above

CCCCC1CCCCC(=O)O1 (stereo not drawn)
inactive: all assays above

CC1=CC(=O)CCC1
inactive: all assays above

CCCCCCOC(=O)c1ccccc1O
inactive: all assays above

CC(C)CCOC(=O)CC(C)C
not listed: [10]
inactive: all other assays above

Nc1ccc2cc(S(=O)(=O)O)ccc2c1
active: [2] 31.6 µM | [6] 31.6 µM [fluorescent] | [8] 31.6 µM [fluorescent]
inactive: all other assays above

O=[N+]([O-])c1ccc(CCO)cc1
inactive: all assays above
